Data on 40 molecules can be found in ChEMBL document CHEMBL1157539, “Thousands of chemical starting points for antimalarial lead identification” (Nature, 2010).

The structures appear in SMILES notation.

For the experiment, the system named is Plasmodium falciparum. Description: GSK_TCMDC: Inhibition of Plasmodium falciparum 3D7 in whole red blood cells, using parasite LDH activity as an index of growth. Test compounds present at 2uM. The format is functional.
For `O=C1NC(=O)C(c2ccc(Cl)cc2)=C1Nc1cccc(S(=O)(=O)C(F)(F)F)c1`, the Inhibition is recorded as 99%.

For the molecule `CCOC(=O)c1cncc(/C=C/c2cc(C)cnc2N)c1`, the Inhibition was found to be 86%.

Turning to `COc1ccccc1-n1c(SCC(=O)Nc2ccccc2F)nc2cccnc21`, the Inhibition was 96%.

For `CCNc1cc(C(=O)N[C@@H](Cc2ccccc2)[C@H](O)CN[C@@H]2CCc3ccccc32)cc(N2CCCC2=O)c1`, the Inhibition turned out to be 92%.

`Cc1cc(-c2nc3cc(C(=N)N)ccc3[nH]2)c(C)cc1-c1nc2cc(C(=N)N)ccc2[nH]1.Cl` had an Inhibition of 96%.

For the molecule `CC(=O)Nc1ncc(C(=O)Nc2cccc(-c3ccc(-c4nc5ccccc5[nH]4)cc3)c2)s1`, the Inhibition worked out at 100%.

Consider `CCOC(=O)c1nc(-c2ccccc2)[nH]c1NC(=S)NC1CCCCC1`, for which the Inhibition stood at 96%.

`Cc1cc(NC(=O)NCCN2CCC(NC(=O)c3cccc(Br)c3)C2)c2ccccc2n1.O=C(O)C(F)(F)F` (stereo not given): the Inhibition is reported as 100%.

Turning to `O=C(Nc1ccccc1C(F)(F)F)Nc1nn(Cc2c(F)cccc2Cl)cc1Br`, the Inhibition came to 100%.

`COc1ccc2nccc([C@@H](O)CN3CCC(NCCNc4ccccn4)CC3)c2c1.O=C(O)C(=O)O` returned an Inhibition of 100%.

In the case of `CC(=O)Nc1ccc(CN2CCc3ccc(NS(=O)(=O)c4cccc(OCc5ccc(Cl)cc5)c4)cc3CC2)s1`, the Inhibition was 93%.

With `CN1CCCN(Cc2cccc(-c3ccc(NC(=O)c4ccc(Cl)cc4)cc3)c2)CC1.O=C(O)C(F)(F)F`, the Inhibition came to 97%.

`O=C(Nc1ccc(-c2nc3ccccc3[nH]2)cc1)c1ccc(S(=O)(=O)N2CCc3ccccc32)cc1` yielded an Inhibition of 100%.

Molecule `COc1ccc(Cl)cc1N1CCN(CCCNC(=O)c2ccc(-c3nc4cc(Cl)c(F)cc4[nH]3)c(F)c2)CC1` showed an Inhibition of 100%.

Regarding `O=C(Nc1nc(-c2cc(F)ccc2F)cs1)c1cncc(Br)c1`, the Inhibition amounted to 85%.

With `CCN(CC)CCN(Cc1ccc(-c2ccc(C(F)(F)F)cc2)cc1)C(=O)Cn1c(CCc2cccc(F)c2F)nc(=O)c2sccc21.O=C(O)C(O)C(O)C(=O)O`, the Inhibition was found to be 96%.

In turn, `COc1ccc2[nH]c(C)cc(=NN=Cc3ccccc3)c2c1` came in with an Inhibition of 80%.

As for `O=C1c2ccccc2C(=O)N1c1ccc(S(=O)(=O)N2CCOCC2)cc1`, the Inhibition stood at 94%.

As for `Cc1noc(C)c1-c1cccc(CNCc2ccc(-c3cccc(-c4nc5cc(F)ccc5[nH]4)c3)cc2)c1.O=C(O)C(F)(F)F`, the Inhibition worked out at 100%.

In turn, `CCC[C@@H]([C@@H](CC1CCCCC1)C(=O)N[C@H](C(=O)Nc1nccs1)[C@H](C)O)N(O)C=O` gave an Inhibition of 99%.

As to `CN(C)c1ccc(/N=C2/N/C(=N/c3ccc(N(C)C)cc3)c3ccccc32)cc1`, the Inhibition is recorded as 93%.

With `COc1ccc2c(=NN=CC=Cc3ccccc3)cc(C)[nH]c2c1`, the Inhibition amounted to 99%.

For `O=C(O[C@@H]1CN[C@H](C#Cc2cc3ncnc(Nc4ccc5c(cnn5Cc5cccc(F)c5)c4)c3s2)C1)N1CCCC1`, the Inhibition was 86%.

`Cc1cc(NC(=O)Nc2ccc(C(C)(C)C)cc2)c2ccccc2n1`: the Inhibition was determined as 100%.

In turn, `Nc1nc(N)c2c(ccc3c2ccn3Cc2ccccc2)n1` registered an Inhibition of 96%.

`COc1ccc(N2CCN(CCCCNC(=O)c3ccc(NC(=O)c4ccc(OC(F)(F)F)cc4)cc3)CC2)c(OC)c1` returned an Inhibition of 100%.

On to `CCCCNc1nccc2ccc(-c3ccncc3)cc12`, for which the Inhibition turned out to be 93%.

With `C=CCc1ccc(C2CCN(CCCCNC(=O)c3ccc(NC(=O)c4ccc(Cl)cc4)cc3)CC2)cc1`, the Inhibition came to 100%.

In turn, `Cc1cccc2nc(-c3ccc(-c4ccc(CNCCCN5CCCC5=O)cc4)cc3)[nH]c12.O=C(O)C(F)(F)F` showed an Inhibition of 100%.

Turning to `CCCOc1ccc(-c2nonc2NC(=O)c2cccc(OC)c2)cc1OCCC`, the Inhibition is 94%.

Regarding `N#Cc1ccc(NC(=O)c2ccc(C(=O)NCCCCN3CCC(c4ccc5c(c4OCCOC4CCCCO4)CCCC5)CC3)cc2)cc1` (stereo not given), the Inhibition turned out to be 99%.

`COc1ccccc1-c1cccc(CNC2CCN(CC3Cn4c(=O)ccc5ccc(F)c3c54)CC2)c1.O=C(O)C(F)(F)F` (stereo not given) came in with an Inhibition of 91%.

Take `C[C@H](Cc1ccc(C[C@@H](C)NC[C@H](O)c2cccc(Cl)c2)cc1)NC[C@H](O)COc1ccccc1.Cl`: the Inhibition amounted to 96%.

Regarding `CC(C)Oc1ccc(N2CCN(CCCCNC(=O)c3ccc(NC(=O)c4ccc(Cl)cc4)cc3)CC2)c(OC(C)C)c1`, the Inhibition is on record as 100%.

Take `COc1ccc(CCNCCCCCNCCc2ccc(Cl)cc2)cc1OC.Cl`: the Inhibition was 100%.

On to `Cl.N=C(N)c1ccc(OCc2cccc(COc3ccc(C(=N)N)cc3I)c2)c(I)c1`, for which the Inhibition stood at 100%.

Consider `CCCCN(CCCC)CC(O)c1cc(-c2ccc(Cl)cc2)nc2c(Cl)cc(Cl)cc12.Cl` (stereo not given), for which the Inhibition stood at 97%.

On to `NCCNc1ccnc2cc(Cl)ccc12`, for which the Inhibition came out at 100%.

For the molecule `COc1cc(NC(=O)/C=C/c2cc(F)cc(F)c2F)cc(OCCN2CCC3(CC2)OCCO3)c1.O=C(O)C(=O)O`, the Inhibition amounted to 98%.

Turning to `Cc1cc(N[C@@H](CC(C)C)C(=O)NCCOc2ccccc2)nc(NCCOc2ccccc2)n1.O=C(O)C(F)(F)F`, the Inhibition is on record as 89%.
